Measured values: PubChem BioAssay (EPA / NIEHS)
Inconclusive results are not listed. Activity calls are given as the source filed them. How the source made its calls, unless noted: active means hit-call score of the fitted dose curve at least 0.9, where 1 is the maximum; inactive means score below 0.9.

Assays:
[1] = CCTE_Harrill_HTTr_Viability_DMEM_6hr: (Pilot) CCTE's 6-hour Cell Viability Assessment for the High-Throughput Transcriptomics (HTTr) Platform, in MCF-7 cells cultured in DMEM + 10% fetal bovine serum, Harrill Lab (AID 2283973)
Outline: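 MCF-7 cells in DMEM + 10% FBS, eight-point dilution series, 6 h exposure. Membrane integrity by propidium iodide exclusion with high-content imaging; bidirectional fit versus DMSO.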

[2] = CCTE_Harrill_HTTr_Viability_DMEM_12hr: (Pilot) CCTE's 12-hour Cell Viability Assessment for the High-Throughput Transcriptomics (HTTr) Platform, in MCF-7 cells cultured in DMEM + 10% fetal bovine serum, Harrill Lab (AID 2283974)
Outline: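 MCF-7 cells in DMEM + 10% FBS exposed 12 h to an eight-point dilution series; membrane integrity scored by propidium iodide exclusion with high-content imaging, bidirectional fitting versus DMSO.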

[3] = CCTE_Harrill_HTTr_Viability_DMEM_24hr: (Pilot) CCTE's 24-hour Cell Viability Assessment for the High-Throughput Transcriptomics (HTTr) Platform, in MCF-7 cells cultured in DMEM + 10% fetal bovine serum, Harrill Lab (AID 2283975)
Outline: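 MCF-7 cells in DMEM with 10% FBS exposed for 24 hours to an eight-point dilution series. Membrane integrity by propidium iodide exclusion with high content imaging; bidirectional fit against DMSO.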

[4] = CCTE_Harrill_HTTr_Viability_PRF_DMEM_6hr: (Pilot) CCTE's 6-hour Cell Viability Assessment for the High-Throughput Transcriptomics (HTTr) Platform, in MCF-7 cells cultured phenol red-free DMEM + 10% charcoal-stripped fetal bovine serum, Harrill Lab (AID 2283976)
Outline: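 MCF-7 cells in phenol red-free DMEM with 10% charcoal-stripped FBS exposed 6 hours to an eight-point dilution series. Propidium iodide exclusion imaged; curves fitted bidirectionally against DMSO.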

[5] = CCTE_Harrill_HTTr_Viability_PRF_DMEM_12hr: (Pilot) CCTE's 12-hour Cell Viability Assessment for the High-Throughput Transcriptomics (HTTr) Platform, in MCF-7 cells cultured in phenol red-free DMEM + 10% charcoal-stripped fetal bovine serum, Harrill Lab (AID 2283977)
Outline: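 MCF-7 cells in phenol red-free DMEM with 10% charcoal-stripped FBS exposed 12 hours to an eight-point dilution series. Viability assessed by high-content imaging of propidium iodide exclusion; bidirectional fit versus DMSO.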

[6] = CCTE_Harrill_HTTr_Viability_PRF_DMEM_24hr: (Pilot) CCTE's 24-hour Cell Viability Assessment for the High-Throughput Transcriptomics (HTTr) Platform, in MCF-7 cells cultured in phenol red-free DMEM + 10% charcoal-stripped fetal bovine serum, Harrill Lab (AID 2283980)
Outline: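 MCF-7 cells in phenol red-free DMEM with 10% charcoal-stripped FBS, eight-point dilution series, 24 h exposure. Membrane integrity by propidium iodide exclusion with high content imaging; bidirectional fit vs DMSO.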

[7] = CCTE_Harrill_HTTr_Apoptosis_DMEM_6hr: (Pilot) CCTE's 6-hour Apoptosis Assessment for the High-Throughput Transcriptomics (HTTr) Platform, in MCF-7 cells cultured in DMEM + 10% fetal bovine serum, Harrill Lab (AID 2283981)
Outline: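 Caspase-3/7 activation read by high content imaging with CellEvent Caspase 3/7 Green in MCF-7 cells (DMEM + 10% FBS), 6 h after dosing; eight-point dilution series. Bidirectional fitting relative to DMSO baseline.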

[8] = CCTE_Harrill_HTTr_Apoptosis_DMEM_12hr: (Pilot) CCTE's 12-hour Apoptosis Assessment for the High-Throughput Transcriptomics (HTTr) Platform, in MCF-7 cells cultured in DMEM + 10% fetal bovine serum, Harrill Lab (AID 2283982)
Outline: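 MCF-7 cells in DMEM + 10% FBS, exposed 12 h to an eight-point dilution series; caspase-3/7 activation imaged with CellEvent Green. Bidirectional fit versus DMSO.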

[9] = TOX21_PR_LUC_Followup_Agonist_viability: Viability Assessment in the Tox21 HEK293 Progesterone Receptor (PR) Agonism Luciferase Follow-Up Assay (AID 2283941; active means hit-call score of the fitted dose curve at least 0.9, where 1 is the maximum;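 further: loss of signal means cytotoxicity so actives lower viability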)
Outline: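 HEK293-PR-A-luc cells, pre-cultured 5 days in 10% charcoal-stripped FBS, were seeded at 3,000 cells/well, rested 5 h at 37C, then given compound in DMSO for 16 h at 37C. Cellular ATP was read by CellTiter-Glo luminescence; signal loss indicates cytotoxicity.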

[10] = target: Thyroid hormone receptor alpha (Rattus norvegicus) + Thyroid hormone receptor beta (Rattus norvegicus) (UniProt P18113+P63059); assay: TOX21_TR_LUC_GH3_Antagonist_Followup: Tox21 GH3 Thyroid Hormone Receptor Antagonism Luciferase Follow-Up Assay (AID 2283942; active means hit-call score of the fitted dose curve at least 0.9, where 1 is the maximum)
Outline: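 Antagonist mode: GH3 cells seeded 1,500/well, compounds at 15 concentrations (92 uM to 5nM final) plus T3 at 1.0 nM final, 24 h at 37C. Luciferase read with ONE-Glo after 30 min at room temperature.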

THRA (gene 7067) [11] = target: THRA (gene 7067) (UniProt P10827); assay: TOX21_TRA_COA_Antagonist_Followup_ratio: Tox21 Thyroid Hormone Receptor alpha Antagonism through Coactivator Recruitment Follow-Up Assay, Ratio (AID 2283953; active means hit-call score of the fitted dose curve at least 0.9, where 1 is the maximum)
Sequence of THRA (gene 7067) (P10827 whole entry, looked up, the tested form may be a part): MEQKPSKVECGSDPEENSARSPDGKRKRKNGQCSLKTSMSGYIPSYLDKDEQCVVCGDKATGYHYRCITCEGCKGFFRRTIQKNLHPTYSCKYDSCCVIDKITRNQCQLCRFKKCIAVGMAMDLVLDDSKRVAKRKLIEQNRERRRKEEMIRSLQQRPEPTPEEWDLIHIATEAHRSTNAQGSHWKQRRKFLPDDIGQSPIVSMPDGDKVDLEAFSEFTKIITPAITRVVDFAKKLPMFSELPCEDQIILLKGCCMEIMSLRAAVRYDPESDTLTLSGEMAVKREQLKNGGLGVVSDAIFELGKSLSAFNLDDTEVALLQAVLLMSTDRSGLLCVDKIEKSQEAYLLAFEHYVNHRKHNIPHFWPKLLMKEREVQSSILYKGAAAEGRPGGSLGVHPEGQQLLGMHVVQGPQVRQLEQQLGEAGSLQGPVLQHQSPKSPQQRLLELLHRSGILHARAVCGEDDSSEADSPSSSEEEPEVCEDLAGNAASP
Outline: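 This follow-up to the GH3 luciferase screen checks specificity in a cell-free format. It measures SRC-2 coactivator peptide binding to TRα LBD by TR-FRET and scores loss of ratio signal relative to DMSO.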

THRB (gene 7068) [12] = target: THRB (gene 7068) (UniProt P10828); assay: TOX21_TRB_BLA_Antagonist_Followup_ratio: Tox21 Thyroid Hormone Receptor beta Antagonism Beta-lactamase (BLA) Follow-Up Assay, Ratio (AID 2283958; active means hit-call score of the fitted dose curve at least 0.9, where 1 is the maximum)
Sequence of THRB (gene 7068) (P10828 whole entry, looked up, the tested form may be a part): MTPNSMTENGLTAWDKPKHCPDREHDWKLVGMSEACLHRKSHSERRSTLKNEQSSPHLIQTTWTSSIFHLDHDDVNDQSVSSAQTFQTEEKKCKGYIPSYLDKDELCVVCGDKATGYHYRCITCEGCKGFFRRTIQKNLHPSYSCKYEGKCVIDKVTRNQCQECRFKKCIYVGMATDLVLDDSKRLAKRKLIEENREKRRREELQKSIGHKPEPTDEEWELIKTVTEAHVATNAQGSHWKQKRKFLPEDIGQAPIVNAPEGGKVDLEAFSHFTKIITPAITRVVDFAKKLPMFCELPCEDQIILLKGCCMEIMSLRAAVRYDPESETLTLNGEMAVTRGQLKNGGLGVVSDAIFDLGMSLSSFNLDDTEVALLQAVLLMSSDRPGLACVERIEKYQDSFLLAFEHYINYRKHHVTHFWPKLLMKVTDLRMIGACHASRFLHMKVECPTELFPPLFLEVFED
Outline: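 GAL4-DBD/human TRβ-LBD fusion in GeneBLAzer UAS-bla HEK293T cells, 3,000 cells/well in phenol red-free DMEM with 2% charcoal-stripped FBS; compounds at 11 concentrations in triplicate, 18 h at 37C. CCF4-AM substrate 2 h, 460:530 nm ratio relative to DMSO.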

[13] = TOX21_TRB_BLA_Antagonist_Followup_viability: Viability Assessment in the Tox21 Thyroid Hormone Receptor beta Antagonism Beta-lactamase (BLA) Follow-Up Assay (AID 2283961; active means hit-call score of the fitted dose curve at least 0.9, where 1 is the maximum)
Outline: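 Cytotoxicity is measured in parallel with the antagonist-mode TRβ beta-lactamase screen, using ATP-coupled luciferase luminescence. Engineered HEK293T cells are treated for 18 h with 11-point compound series in triplicate.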

THRB (gene 7068) [14] = target: THRB (gene 7068) (UniProt P10828); assay: TOX21_TRB_COA_Antagonist_Followup_ratio: Tox21 Thyroid Hormone Receptor beta Antagonism through Coactivator Recruitment Follow-Up Assay, Ratio (AID 2283967; active means hit-call score of the fitted dose curve at least 0.9, where 1 is the maximum)
Outline: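 Cell-free TR-FRET: GST-TRb LBD (5.0 nM) with fluorescein-SRC-2 peptide (200 nM) and Tb anti-GST antibody (2 nM), 0.10% BSA. 520:495 nm emission ratio normalized to DMSO (0%) and T3 (100%).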

[15] = target: Retinoic acid receptor RXR-alpha (Homo sapiens) (UniProt P19793); assay: TOX21_TR_RXR_BLA_Antagonist_Followup_ratio: Tox21 Thyroid Hormone Receptor beta Retinoid X Receptor alpha (RXRa) Antagonism Beta-lactamase (BLA) Follow-Up Assay, Ratio (AID 2283972; active means hit-call score of the fitted dose curve at least 0.9, where 1 is the maximum)
Sequence of Retinoic acid receptor RXR-alpha (Homo sapiens) (P19793 whole entry, looked up, the tested form may be a part): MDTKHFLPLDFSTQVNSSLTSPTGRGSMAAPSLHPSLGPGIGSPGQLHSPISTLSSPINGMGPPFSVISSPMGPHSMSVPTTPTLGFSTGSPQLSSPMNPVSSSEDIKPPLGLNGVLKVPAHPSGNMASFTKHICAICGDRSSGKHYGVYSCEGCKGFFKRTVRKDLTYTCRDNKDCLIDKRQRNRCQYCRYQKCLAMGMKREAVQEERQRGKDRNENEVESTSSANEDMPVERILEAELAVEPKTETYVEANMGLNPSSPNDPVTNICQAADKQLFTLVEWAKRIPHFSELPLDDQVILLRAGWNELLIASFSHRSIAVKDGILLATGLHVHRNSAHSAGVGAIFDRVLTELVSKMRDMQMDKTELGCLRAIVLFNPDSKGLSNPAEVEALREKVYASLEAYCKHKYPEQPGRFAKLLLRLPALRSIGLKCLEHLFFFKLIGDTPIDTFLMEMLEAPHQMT
Outline: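 Antagonist mode used GAL4 UAS-driven beta-lactamase in HEK293T cells expressing RXRa, treated for 16 h with compound concentration series. Activity was taken from the blue/green (460:530 nm) ratio of cleaved to uncleaved substrate.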

[16] = TOX21_TR_RXR_BLA_Antagonist_Followup_viability: Viability Assessment in the Tox21 Thyroid Hormone Receptor beta Retinoid X Receptor alpha (RXRa) Antagonism Beta-lactamase (BLA) Follow-Up Assay (AID 2283979; active means hit-call score of the fitted dose curve at least 0.9, where 1 is the maximum)
Outline: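 RXRa-bla HEK293T cells (2,500/well, phenol red-free DMEM, 2% charcoal-stripped FBS) were attached 5 h, then exposed to compounds at 11 concentrations in triplicate for 16 h at 37C. Viability measured by CellTiter-Glo ATP luminescence, bidirectional fitting versus DMSO.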

THRA (gene 7067) [17] = target: THRA (gene 7067) (UniProt P10827); assay: TOX21_TRA_COA_Agonist_Followup_ratio: Tox21 Thyroid Hormone Receptor alpha Agonism through Coactivator Recruitment Follow-Up Assay, Ratio (AID 2283948)
Outline: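 First, compound was incubated with 2.5 nM GST-TRα LBD in 0.10% BSA. Next, 200 nM fluorescein-SRC-2 and 2 nM Tb-anti-GST antibody were added. Finally, the 520:495 nm ratio was normalized to DMSO and T3 controls.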

THRB (gene 7068) [18] = target: THRB (gene 7068) (UniProt P10828); assay: TOX21_TRB_COA_Agonist_Followup_ratio: Tox21 Thyroid Hormone Receptor beta Agonism through Coactivator Recruitment Follow-Up Assay, Ratio (AID 2283963)
Outline: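 Signal is the 520/495 nm emission ratio (excitation 340 nm), scaled between DMSO-only wells as 0% and T3 wells as 100%. It reflects fluorescein-labeled SRC-2 peptide recruitment to GST-TRβ ligand-binding domain detected via terbium anti-GST antibody.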

[19] = target: Retinoic acid receptor RXR-alpha (Homo sapiens) (UniProt P19793); assay: TOX21_TR_RXR_BLA_Agonist_Followup_ratio: Tox21 Thyroid Hormone Receptor beta Retinoid X Receptor alpha (RXRa) Agonism Beta-lactamase (BLA) Follow-Up Assay, Ratio (AID 2283968; active means hit-call score of the fitted dose curve at least 0.9, where 1 is the maximum)
Outline: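 RXRa-UAS-bla HEK293T cells (GAL4 beta-lactamase reporter) were treated with compounds at 11 concentrations in triplicate for 16 h at 37C/5% CO2, then loaded with CCF4-AM substrate for 2 h at room temperature; activity is the 460:530 nm ratio versus DMSO baseline.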

[20] = TOX21_TR_RXR_BLA_Agonist_Followup_viability: Viability Assessment in the Tox21 Thyroid Hormone Receptor beta Retinoid X Receptor alpha (RXRa) Agonism Beta-lactamase (BLA) Follow-Up Assay (AID 2283970; active means hit-call score of the fitted dose curve at least 0.9, where 1 is the maximum)
Outline: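 RXRa-UAS-bla HEK293T cells seeded at 2,500/well in phenol red-free DMEM with 2% charcoal-stripped FBS, exposed to compound 16h at 37C/5% CO2 in qHTS. Viability read by CellTiter-Glo ATP luminescence; bidirectional fitting against DMSO baseline, signal loss indicating cytotoxicity.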

## CC[C@H](C)C(=O)O[C@H]1C[C@@H](C)C=C2C=C[C@H](C)[C@H](CC[C@@H]3C[C@@H](O)CC(=O)O3)[C@H]21
[1]
  outcome: inactive
[2]
  outcome: inactive
[3]
  outcome: inactive
[4]
  outcome: inactive
[5]
  outcome: inactive
[6]
  outcome: inactive
[7]
  outcome: inactive
[8]
  outcome: inactive

## CC(C)c1cccc(C(C)C)c1N1C(=O)c2ccc(O)cc2C1=O
[9]
  outcome: inactive
[10]
  outcome: inactive
THRA (gene 7067) [11]
  outcome: inactive
THRB (gene 7068) [12]
  AC50: 8.53 µM (active)
[13]
  outcome: inactive
THRB (gene 7068) [14]
  outcome: inactive
[15]
  outcome: inactive
[16]
  outcome: inactive

## CC(C)=CCC/C(C)=C\CO
THRA (gene 7067) [17]
  outcome: inactive
THRB (gene 7068) [18]
  outcome: inactive
[19]
  outcome: inactive
[20]
  outcome: inactive

## CCC(C)(C)C(=O)O[C@H]1C[C@@H](C)C=C2C=C[C@H](C)[C@H](CC[C@@H]3C[C@@H](O)CC(=O)O3)[C@H]21
[1]
  outcome: inactive
[2]
  outcome: inactive
[3]
  outcome: inactive
[4]
  outcome: inactive
[5]
  outcome: inactive
[6]
  outcome: inactive
[7]
  outcome: inactive
[8]
  outcome: inactive

## O=P(OC(CCl)CCl)(OC(CCl)CCl)OC(CCl)CCl
[9]
  outcome: inactive
